Most compounds without a hit are left out; they make up all but 21% or so of the library.
Pf growth 96h: inhibits malaria parasite growth, 96 h; Potency, µM (series often up to 28.7 µM), for the others: top-dose activity change, negative = inhibition, most hits filed as inhibitors; P. falciparum luciferase reporter growth, 96 h; 6.9% of 320,000 active; further: potency means the concentration at half of the fitted maximal effect; on the % scale 0 is the no-effect control and ±100 the full control effect
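Luminescence readout: decreased luciferase signal marks inhibited growth of reporter-expressing P. falciparum in infected red cells (2% hematocrit, 0.05% parasitemia final), exposed to compound two generations (96 h, 37 C, 5% CO2).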
SARS PLpro yeast: blocks SARS-CoV papain-like protease in a yeast assay; S. cerevisiae expressing SARS-CoV PLpro, growth rescue; Potency, µM (highest dose often 32.9 µM), without a hit: top-dose activity, positive = growth rescue, hits mostly activators; 0.19% of 330,000 active; calls by dose curve; further: potency means the concentration at half of the fitted maximal effect; 0% is about no effect; nearly all actives have a fitted effect of over 55% in size
Shiga inhibitor: blocks Shiga toxin action in Vero cells | Vero cells, Shiga toxin protein synthesis inhibition reporter | inhibition, % at 38.7 µM | 9.2% of 290,000 active | AID 2315; in the data active means inhibition mostly above about 28%, no sharp cut-off; inactive means mostly below about 43%; further: 0% is about no effect
Cycloheximide cs: counter-screen for Shiga toxin inhibitors: cycloheximide protein synthesis inhibition; cell reporter, cycloheximide protein synthesis inhibition counterscreen; max response, %; 12% of 300,000 active; AID 2314; in the data active means max response mostly above about 13%, no sharp cut-off; inactive means mostly below about 14%; further: read at 38.3 µM for the half of the compounds with a filed dose; 0% is about no effect
Pf growth 48h: P. falciparum growth inhibition at 48 hours (one generation); P. falciparum luciferase growth in erythrocytes, 48 h; Potency, µM (top dose mostly 28.7 µM), for inactives: at the top dose activity change, negative = inhibition, usual class: inhibitors; 5.9% of 310,000 active; AID 504832; further: potency means the concentration at half of the fitted maximal effect; on the % scale 0 is the no-effect control and ±100 the full control effect
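Luciferase-expressing P. falciparum in infected erythrocytes (2% hematocrit, 0.1% parasitemia final) in RPMI 1640/0.5% Albumax were exposed to compound for 48 hours at 37 C, 5% CO2; growth read as luminescence.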
NS1 function inh: inhibitors of influenza NS1 protein function | 0.4% of 270,000 active | Potency, µM (titrated, usually from 46.1 µM), without a hit: at the highest dose activity, positive = more growth | AID 2326; calls by dose curve; further: potency means the concentration at half of the fitted maximal effect; actives are rising curves; nearly all actives have a fitted effect of over 50% in size
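A cell-based growth assay was used: compounds that relieve NS1-induced slow growth of budding yeast raise OD600. Assay medium was yeast nitrogen base with ammonium sulphate and -URA supplement, pH 6.0, with 2% galactose.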
Numbers without * were called inactive; i = inactive; ? = inconclusive; nt = no result shown; [ ] = another dose, or the depositor's remark. Unless noted, the call rests on the fitted dose curve; in most records, active means well fitted inhibition curve with a large enough effect; inconclusive means small, poorly fitted or top-dose-only effect, or another doubt; inactive means no such curve, though single readings can be large or run the other way.

SMILES | Pf growth 96h | SARS PLpro yeast | Shiga inhibitor | Cycloheximide cs | Pf growth 48h | NS1 function inh
COc1ccc(C2c3ccc4ccccc4c3Oc3ncn(CCO)c(=N)c32)cc1OC (stereo not given) | ? | 0% | -9 | -3 | 10µM* | 1%
O=C(Cn1c(NCCCO)nc2ccccc21)c1cccs1 | nt | nt | nt | nt | nt | -7%
O=C(Nc1ccc(F)cc1)Nc1ccc(NC(=O)c2ccccc2O)cc1 | 0% | 1% | 12 | 6 | 12µM* | 8%
CC1CCN(C(=O)c2[nH]cnc2C(=O)N[C@@H](C)C(=O)OCc2ccccc2)CC1 | 26% | -3% | 2 | -2 | 50% | 5%
O=C(/C=C/c1ccccc1)NC(NC(=S)Nc1cc(Cl)ccc1Cl)C(Cl)(Cl)Cl (stereo not given) | 10µM* | 0% | 28 | 8 | ? | 1%
O=S1(=O)[C@H]2C[C@@H]3C=C[C@@]2(CN1Cc1cccc(F)c1)O3 | ? | 15% | -6 | -1 | -1% | 14%
CC(C)C(NC(=O)CSCc1ccc([N+](=O)[O-])cc1)C(C)C | 19% | -1% | -7 | 1 | ? | -15%
CC(C)(C)C(=O)N/C(N)=N/c1nc2ccccc2o1 | 400% | -2% | 71* | 50* | 264% | -2%
CC(OC(=O)CCNS(=O)(=O)c1cccs1)C(=O)Nc1ccc(S(N)(=O)=O)cc1 (stereo not given) | 20% | 1% | nt | nt | -18% | nt
CCCc1c(C(=O)N/N=C/c2ccc(C)s2)nnn1-c1nonc1N | 10% | ? | 15 | -2 | 20% | 4%
O=c1c2ccccc2c(=O)n2n1Cc1ccccc1C2 | 25% | nt | 20 | 14* | 54% | -54%
Cc1ccc(NC(=O)C(=O)NCCN2CCN(Cc3ccc([N+](=O)[O-])cc3)CC2)cc1 | 0.47µM* | 8% | -11 | 2 | 13% | 5%
CC(C)C1C(=O)O[C@@H]2CCN3CC=C(COC(=O)[C@](C)(O)[C@]1(C)O)[C@H]23 (stereo not given in full) | nt | nt | 9 | -3 | nt | nt
COc1cc(-c2nnc(SCC(=O)c3ccccc3)o2)cc(OC)c1OC | 11% | -9% | -7 | 14 | 4% | -15%
Cc1ccc2c(CC(=O)NCC3(N4CCOCC4)CCCCC3)coc2c1C | 9.3µM* | 9% | nt | nt | ? | nt
CC(=O)c1c(CSc2ccccc2)oc2ccc(O)c(CN(C)C)c12 | 2% | 0% | -10 | -5 | ? | -5%
C=CCn1c(O)c(N=NC(=S)Nc2cccc(OC)c2)c2ccccc21 | ? | 20% | -8 | -3 | 3.7µM* | 5%
O=C(Nc1ccc(N2CCOCC2)cc1)C1CC(=O)N(c2ccccc2)C1 (stereo not given) | 50% | -1% | 20 | 9 | 7% | 1%
CCOC(=O)C1=C(C)NC2=C(C(=O)C(C(=O)OCC)C(c3ccccc3OC)C2)C1c1ccccn1 (stereo not given) | 3.7µM* | 4% | -11 | -1 | 4.1µM* | -16%
CC(C)c1cccc(C(C)C)c1NC(=O)CCN1C(=O)NC2(CCCC2)C1=O | -19% | -2% | nt | nt | -6% | nt
CC(C)CCN1CCN(Cc2cccn2-c2ccc(Cl)cn2)CC1CCO (stereo not given) | 0% | 1% | -8 | 2 | 9.3µM* | -3%
Cc1cc(C)cc(N2C(N)=NC(N)=NC2c2ccccc2F)c1 (stereo not given) | 36% | 4% | -3 | -4 | 3.3µM* | 3%
CC1CCCCC1NC(=O)c1cccc(S(=O)(=O)N2CCN(Cc3ccccc3)CC2)c1 (stereo not given) | 15µM* | 2% | nt | nt | 17µM* | nt
O=C(CSc1ccccc1)NCCc1ccccc1 | ? | 2% | 44* | 37* | 33% | 5%
Cc1ccc(Nc2nc(N3CCOCC3)c3ccccc3n2)cc1 | 10µM* | -21% | -17 | 6 | nt | -108%
SMILES | Pf growth 96h | SARS PLpro yeast | Shiga inhibitor | Cycloheximide cs | Pf growth 48h | NS1 function inh
CC1(C)NC(=O)N(CCCCOc2ccc(Cl)cc2)C1=O | ? | 4% | -6 | -3 | nt | -13%
CCN(CC)c1cc(-c2ccccc2)ncn1 | 0% | 5% | -1 | 9 | 4% | -7%
Nc1ccc2nc[nH]c2c1 | 2% | -8% | -25 | -4 | 4% | nt
CCOc1ccc(S(=O)(=O)n2cnc3ccccc32)cc1 | ? | -3% | -2 | -2 | 23% | 9%
CC(=O)Nc1cccc(NC(=O)CSc2nnnn2Cc2ccccc2)c1 | 5.9µM* | 8% | 5 | -1 | 33% | 1%
Cc1ccccc1-n1ncc2c(SCC(=O)NCc3cccs3)ncnc21 | 5.2µM* | 0% | 19 | 13 | -27% | ?
CCOC(=O)C1(Cc2ccc(OC)cc2)CCN(C(=O)c2cc(C)nn2C)CC1 | -2% | 2% | 19 | 14* | -11% | -4%
COc1cc2ncnc(Nc3cccc(Cl)c3)c2cc1OC | nt | -2% | -8 | -5 | nt | -25%
Cn1c(=O)n(C)c2cc(NS(=O)(=O)c3ccc(Cl)s3)ccc21 | -1% | 3% | 13 | 7 | -5% | nt
COc1cccc(NC(=S)NCc2ccc(F)cc2)c1 | ? | 12% | 24 | 14* | ? | 12%
CCC(=O)Nc1cccc(-c2nnc(SCC(=O)c3ccccc3)n2C)c1 | -23% | 7% | 81* | 36* | 95% | -4%
COC(=O)C1=C[C@@H](C(=O)OC)[C@@H]2C3=C(C(=O)C2(C)C)[C@H](C)n2c(=O)n(C)c(=O)n2[C@@H]3C1 | nt | nt | 28 | 12 | nt | nt
Cc1ccc(C)c(NC(=O)c2ccc3c(c2)N(Cc2ccc(F)cc2)C(=O)CS3=O)c1 (stereo not given) | -12% | -23% | 15 | -1 | 3.3µM* | ?
N#C/C(C(=O)Oc1ccccc1)=C1\C=CC=CN1 | i | 6% | 60* | 44* | 250% | -14%
CC1SC(=NC(=O)c2ccco2)NC1=O (stereo not given) | nt | 2% | 21 | 0 | 39% | 0%
O=[N+]([O-])c1ccccc1Oc1ccccc1Cl | -20% | 5% | 20 | 15* | ? | ?
Cc1cccc(-c2noc(CNC(=O)c3ccoc3C)n2)c1 | -2% | -6% | 8 | 11 | 12% | -10%
Cc1ccc(SCc2ccc(C(=O)Nc3nccs3)o2)cc1 | -9% | -7% | 81* | 38* | 2% | 0%
COc1ccc(S(=O)(=O)N(C)C[C@H]2Oc3c(cccc3N(C)C)C(=O)N([C@H](C)CO)C[C@@H]2C)cc1 | nt | -7% | nt | nt | nt | nt
Cc1cc(NC(=O)CCN2C(=O)/C(=C\c3ccccc3Cl)SC2=S)no1 | 0.033µM* | -1% | -7 | 14 | 22% | nt
COc1ccc(CN2CCNC(=O)C2CC(=O)NC2CCCC2)cc1OC (stereo not given) | ? | 4% | -3 | -1 | -15% | 11%
O=c1c2cc(-c3ccccc3)sc2nc2n1CCC2 | 182% | -1% | 103* | 47* | 146% | -1%
COc1ccc(NC(=O)c2ccccc2NC(=O)C2CCCO2)cc1 (stereo not given) | nt | 0% | 49* | 24* | 126% | -2%
O=C(COC(=O)c1cnccn1)NC1CCCc2ccccc21 (stereo not given) | nt | -2% | nt | nt | nt | nt
CCOc1ccc(CCNC(=O)COC(=O)Cc2ccc(F)cc2)cc1OCC | ? | 4% | nt | nt | ? | nt
Cc1cccc(C(=O)Nc2ccc(C(=O)/C=C/c3ccncc3)cc2)c1 | 209% | -6% | -24 | -8 | ? | -8%
CCOC(=O)c1n[nH]c2ccccc12 | ? | -3% | -29 | -2 | 9% | -12%

Bioassay records deposited in PubChem by National Center for Advancing Translational Sciences (NCATS).
